Among all 310,000 compounds or so, about 14,000 (4.5%) showed an effect of 50% or more. Effects have a minus sign here. What follows is part of a selection rich in strong results, with near analogues and random picks from the rest.
Target: human ether-à-go-go-related gene (hERG) potassium channel (human, UniProt Q12809)
Assay: primary screen, population patch clamp on CHO cells stably expressing hERG; higher = less effect of the substance
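Also: peak tail current of the secondary pulse compared with the same well before compound.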

human ether-à-go-go-related gene (hERG) potassium channel, sequence (Q12809 whole entry, looked up): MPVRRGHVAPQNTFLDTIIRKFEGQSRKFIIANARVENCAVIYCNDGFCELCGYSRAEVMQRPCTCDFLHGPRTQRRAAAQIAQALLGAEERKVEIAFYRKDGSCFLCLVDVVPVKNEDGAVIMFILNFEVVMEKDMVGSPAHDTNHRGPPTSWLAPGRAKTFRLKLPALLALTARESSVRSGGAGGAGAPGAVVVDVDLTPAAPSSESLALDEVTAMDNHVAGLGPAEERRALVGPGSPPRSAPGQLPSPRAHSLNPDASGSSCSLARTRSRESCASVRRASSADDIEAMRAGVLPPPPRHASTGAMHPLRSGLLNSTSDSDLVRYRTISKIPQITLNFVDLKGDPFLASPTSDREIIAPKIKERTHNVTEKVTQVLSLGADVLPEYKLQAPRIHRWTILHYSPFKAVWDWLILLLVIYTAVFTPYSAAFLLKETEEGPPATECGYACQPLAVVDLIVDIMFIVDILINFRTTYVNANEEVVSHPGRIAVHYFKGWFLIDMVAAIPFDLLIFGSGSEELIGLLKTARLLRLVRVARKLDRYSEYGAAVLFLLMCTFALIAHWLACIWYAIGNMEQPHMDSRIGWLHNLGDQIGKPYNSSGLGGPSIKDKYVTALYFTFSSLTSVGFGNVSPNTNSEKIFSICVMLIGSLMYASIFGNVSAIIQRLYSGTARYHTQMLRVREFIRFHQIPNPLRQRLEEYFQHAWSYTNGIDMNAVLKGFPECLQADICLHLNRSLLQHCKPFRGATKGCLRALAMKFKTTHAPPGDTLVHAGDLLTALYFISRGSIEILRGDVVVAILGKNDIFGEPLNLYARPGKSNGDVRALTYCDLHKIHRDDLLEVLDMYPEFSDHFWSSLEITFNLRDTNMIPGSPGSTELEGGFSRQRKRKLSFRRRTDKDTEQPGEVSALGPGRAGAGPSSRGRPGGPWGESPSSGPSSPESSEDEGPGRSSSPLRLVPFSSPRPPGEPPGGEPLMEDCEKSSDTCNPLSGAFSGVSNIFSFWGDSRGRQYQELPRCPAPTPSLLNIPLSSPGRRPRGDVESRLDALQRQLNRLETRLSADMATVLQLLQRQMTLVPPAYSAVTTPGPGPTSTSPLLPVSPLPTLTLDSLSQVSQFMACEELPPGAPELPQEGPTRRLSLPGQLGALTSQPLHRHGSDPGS

| Compound | hERG current change (%, negative = inhibition) at 10uM [%] |
| --- | --- |
| CN1CCN(CC(=O)Nc2c(C#N)cnn2-c2ccccc2)CC1 | 12.1 |
| CCN(CC)CCN(Cc1cc2ccc(C)c(C)c2[nH]c1=O)C(=S)NCc1ccco1 | -51.4 |
| COCCNC(=O)C1CC(c2cccc([N+](=O)[O-])c2)=NO1 (stereo not drawn) | 15.8 |
| O=C(N/N=C/c1ccc(O)cc1)NC12CC3CC(CC(C3)C1)C2 | -55.7 |
| CC(=O)Nc1ccc(NS(=O)(=O)C(F)(F)F)cc1 | 31.2 |
| Cl.OC(CN1C2=NCCCN2c2ccccc21)c1ccc(Cl)cc1 (stereo not drawn) | -75.9 |
| c1ccc(CCNc2nc(-c3ccccn3)nc3ccccc23)cc1 | -78.6 |
| CN(C)c1ccnc2sc3c(=O)n(Cc4ccccc4)cnc3c12 | -51 |
| O=C(NC1CCCCC1)C(c1ccc2ncccc2c1)N(Cc1cccs1)C(=O)c1cccs1 (stereo not drawn) | -51.3 |
| COc1cc(Br)cc(/C=C/c2ccc3cccc(O)c3n2)c1OC | 11.4 |
| COc1cc(CNCCO)cc(Br)c1OCc1cccs1.Cl | -8.81 |
| Cc1ccc(CN2CCN(Cc3cccn3-c3ccccn3)CC2CCO)o1 (stereo not drawn) | -66.1 |
| Cc1c(C(=O)N2CCC(C)CC2)cccc1[N+](=O)[O-] | 26.1 |
| Cc1cccc(-n2ncc3c(NCCCn4ccnc4)ncnc32)c1 | -16.5 |
| CC(C)(C)OC(=O)CC[C@@H](C(=O)NCCCCCCCCCCC(=O)N1CCN(C(=O)OC(C)(C)C)CC1)n1cc(CCCCCNC(=O)OC(C)(C)C)nn1 | 4.12 |
| Cc1cc(=O)[nH]c(SCC(=O)N2CCCC(C)C2)n1 (stereo not drawn) | 11.3 |
| Cc1cc(C(=O)NC2CC(C)(C)Cc3c2cnn3-c2ccc(F)cc2)no1 (stereo not drawn) | -32.8 |
| CC[C@@H](C)C(NC(=O)OC(C)(C)C)c1cn([C@@H](Cc2cc3ccccc3[nH]2)C(=O)N2CCN(C(=O)OC(C)(C)C)CC2)nn1 (stereo partly drawn) | -13.4 |
| CCc1ccc(-c2ccc(SCc3ccccn3)nn2)cc1 | 3.91 |
| CCc1ccc(-c2cc(C)no2)cc1S(=O)(=O)NCCCN1CCN(c2ccccc2)CC1 | 1.91 |
| CCc1cccc(NC(=O)C2CCCN2S(=O)(=O)c2ccc3c(c2)CC(C)N3C(C)=O)c1 (stereo not drawn) | -71.2 |
| O=C(Nc1ccccc1)c1cc2ccccc2o1 | -7.55 |
| CCc1c(C)nc2ncnn2c1N1CCC(C(=O)N2CCN(c3ccc(F)cc3)CC2)CC1 | -67.9 |

| Compound | hERG current change (%, negative = inhibition) at 10uM [%] |
| --- | --- |
| Cc1ccc(OCCOCCN2CCCCC2)c([N+](=O)[O-])c1.O=C(O)C(=O)O | -37.5 |
| CCN(CC)C(=O)c1cc2c(=O)n3cccc(C)c3nc2s1 | 15.5 |
| O=C(N/N=C\c1ccc(COc2ccc([N+](=O)[O-])cc2)o1)c1cccc(Cl)c1 | 4.17 |
| Cc1ccc(-n2c(N)cc(=O)nc2SCC(=O)N2CCN(c3ccccc3)CC2)cc1 | -0.877 |
| Cl.O=C(CCN1CCCCC1)Nc1cccc(Cl)c1 | -35.9 |
| CCOc1ccc(CN(C)CC(=O)Nc2cccc3ccccc23)cc1OC.O=C(O)C(=O)O | -16.5 |
| CC(C)(C)Nc1nc(-c2ccccn2)nc2ccccc12 | -69.8 |
| CCOc1ccc(/C=N/NC(=O)C2CC2)c(OCC)c1 | 2.21 |
| O=C(O)c1ccc(-n2nnnc2SCc2ccccc2)cc1 | 8.05 |
| O=C(C1=C[C@@H](c2coc3ccccc3c2=O)C[C@@H](OCc2ccc(CO)cc2)O1)N1CCN(Cc2ccc3c(c2)OCO3)CC1 | -66.1 |
| COCCNC(C(=O)Nc1ccc([N+](=O)[O-])cc1Br)c1ccccc1 (stereo not drawn) | -74 |
| CC(=O)Nc1ccc2c(c1)OCCOCCOc1cc(NC(C)=O)ccc1OCCO2 | -4.52 |
| CN1CCN(C(=S)c2ccc(Br)cc2)CC1 | -35.9 |
| O=C1CN(C(=O)c2cccc([N+](=O)[O-])c2)CC(=O)N1 | 13.4 |
| Cc1csc(CNC(=O)c2ccc(OC3CCN(CCc4ccccc4)CC3)cc2)n1 | -55.3 |
| COc1ccc(CC(=O)NC(C)CCc2ccccc2)cc1OC (stereo not drawn) | 8.96 |
| CC(C)c1onc(C(=O)N2CCN(c3ccccc3)CC2)c1[N+](=O)[O-] | 14.1 |
| CN(C)CCNC(=O)c1nn(C)c2c1CCc1ccccc1-2 | -12.4 |
| O=C(N/N=C/c1ccncc1)NC12CC3CC(CC(C3)C1)C2 | -26.6 |
| Clc1ccc(OCCCNCc2ccccc2)c2ccccc12.O=C(O)C(=O)O | -1.92 |
| COc1cc(CN2CCCC(C(=O)Nc3ccccc3Oc3cccnc3)C2)ccc1F (stereo not drawn) | -39 |
| CCN(CC)C(CNC(=O)CSc1nnnn1-c1cccc(F)c1)c1ccco1 (stereo not drawn) | -16.4 |
| O=C(CN(CC1CCCO1)C(=O)CNS(=O)(=O)c1ccc(F)cc1)NCc1ccccc1 (stereo not drawn) | 7.27 |

| Compound | hERG current change (%, negative = inhibition) at 10uM [%] |
| --- | --- |
| CCCCn1nc(C(=O)Nc2c(C)n(C)n(-c3ccccc3)c2=O)c2ccccc2c1=O | -17.9 |
| CN(CC(=O)Nc1ccc(Cl)cc1)C(=O)CNC(=O)Cc1cccc2ccccc12 | 20.1 |
| O=C(Nc1cccnc1)c1cc(-c2ccccc2)on1 | 5.06 |
| CCOc1ccc(C(=O)NC2CCCCCCC2)cc1 | 4.13 |
| Cc1cc(C)n(-c2ccc(C(=O)N3CCN(S(=O)(=O)c4ccc(Cl)cc4)CC3)cc2)n1 | -25.8 |
| O=C(COc1ccc(Cl)cc1)N1CCCCC1 | -5.82 |
| CC(=O)N1c2ccc(S(=O)(=O)N3CCCC3C(=O)Nc3cccc(F)c3)cc2CC1C (stereo not drawn) | -32.8 |
| Cc1cccc(OCC(=O)NCC(=O)n2nc(C)cc2C)c1 | 10.5 |
| COc1ccc(Cl)cc1NC(=O)CN1CCC(NC(=O)C2CC2)CC1 | -52 |
| CC(C)c1ccc(NC(=O)[C@H](NC(=O)[C@@H]2Cc3ccccc3CN2)c2ccccc2)cc1 | -6.39 |
| CC(C)CNC(=O)C(=O)NCC(c1ccc2c(c1)OCO2)N1CCOCC1 (stereo not drawn) | 6.81 |
| Cc1cc2c(N=NC(=O)C3CC3c3ccccc3)c(O)[nH]c2cc1Br (stereo not drawn) | 0.687 |
| CC1CCCCC1NC(=O)CCN1C(=O)C2C3C=CC(C3)C2C1=O (stereo not drawn) | 13 |
| CCn1c(=O)cc(SCC(=O)N2CCCCC2)c2ccccc21 | -7.44 |
| Cc1cc(C)c2sc(N(CCN(C)C)C(=O)c3ccc4ccccc4c3)nc2c1.Cl | 7.53 |
| CCn1c(C(=O)NCc2cccnc2)cc2sc(Cl)cc21 | -57.2 |
| COc1cc(C(=O)NC(=S)Nc2nccs2)cc(OC)c1OC | 17.7 |
| O=C(NNC(=O)C1CCC1)c1cccc(Cl)c1 | -5.52 |
| Cc1cc(C(=O)Nc2ccc(F)cc2C)n(-c2ccccc2)n1 | 12.6 |
| CCOc1ccc2[nH]c(=O)c(CN(CCO)C(=O)c3ccc(OC)c(OC)c3)cc2c1 | -0.583 |
| CCCNC(=O)C/C(C)=N/NC(=O)C(=O)Nc1ccccn1 | 29.4 |
| COc1ccccc1-c1cc(C(=O)N/N=C\c2cnn(C)c2C)c2ccccc2n1 | -3.85 |
| COc1ccc(C(=O)N/C(=C\c2ccccc2)C(=O)Nc2ccccc2C(=O)O)cc1 | 11.3 |

| Compound | hERG current change (%, negative = inhibition) at 10uM [%] |
| --- | --- |
| N=c1c(S(=O)(=O)c2ccc(Cl)cc2)cc2c(=O)n3ccccc3nc2n1C1CCCC1 | 14 |
| c1cncc(-c2nc3ccccc3s2)c1 | 2.39 |
| CCC1Oc2ccc(C)cc2N(CC(=O)NCCCN2CCCC2)C1=O (stereo not drawn) | -34.7 |
| COC(=O)c1ccc(C(=O)OC)c(NC(=O)C2CCCO2)c1 (stereo not drawn) | 10.5 |
| COc1ccc(C(CNC(=O)c2cccc(NS(=O)(=O)c3ccc(C)c(F)c3)c2)N(C)C)cc1 (stereo not drawn) | -62.6 |
| Cc1ccc(-c2nnc(N)o2)cc1 | 9.43 |
| O=C(O)C(=O)O.OC(CNCc1ccc(Cl)cc1)COc1ccccc1 (stereo not drawn) | -41.9 |
| CCC(=O)c1cn(Cc2ccccc2)c2ccccc12 | -7.05 |
| COc1ccc2nc(C)cc(SCC(=O)N/N=C/c3c(OC)ccc4ccccc34)c2c1 | 12.8 |
| C=CCNC(=S)N1CCN(CCN=CC2=C(O)CC(c3ccco3)CC2=O)CC1 (stereo not drawn) | -25.8 |
| Cc1ccc(-n2[nH]c(C)c(C=Nc3ccc(S(=O)(=O)Nc4nccs4)cc3)c2=O)c(C)c1 | -35 |
| Cc1ccc(NS(=O)(=O)c2cccc(C(=O)NCC3CCCO3)c2)cc1 (stereo not drawn) | -10 |
| COc1cccc2cc(C(=O)NCCC3=CCCCC3)c(=O)oc12 | 2.79 |
| Nc1c(-c2cccc(Cl)c2)cnn1-c1ccccc1 | -60.3 |
| COc1ccc(C(=O)C2CCCN(Cc3ccc(NC(C)=O)cc3)C2)cc1OC (stereo not drawn) | -21.1 |
| COC(=O)c1ccc(SCc2cnc(Cl)s2)cc1 | 1.27 |
| CCCn1c(N)c(C(c2ccc(C(=O)OC)cc2)N2CCN(c3ccccc3)CC2)c(=O)[nH]c1=O (stereo not drawn) | -9.93 |
| CC(=O)N1CCN(CC(=O)Nc2cccc(S(=O)(=O)N3CCCCCC3)c2)CC1 | -23.3 |
| Cc1nc(C(=O)N2CCCC(N3CCN(c4ccccc4C)CC3)C2)cs1 (stereo not drawn) | -39.5 |
| CC(C)CC(=O)CN1C(=O)C2(OCCO2)c2ccccc21 | 13.2 |
| COc1ccc([N+](=O)[O-])cc1C(=O)NC1CCN(Cc2ccccc2)CC1.Cl.O | -55.3 |
